Assay results: PubChem BioAssay
Values joined by “and” are separate entries in the source; they are usually repeats but may differ in a detail not shown here. Equal values may be shown once. Records with an inconclusive call do not appear. Active and inactive are the calls of the source.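 How the source made its calls, unless noted: active means percent response above 42, roughly 3 SD of non-fluorescent test compounds; inactive means the rest.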 Square brackets hold non-standard residues; d marks the D form. Peptide text beside a SMILES is read from it. ξ: configuration not given here. ξV = CC(C)C(N)C(=O)O

Legend:
[1] = rapamycin-like changes in RPL19A-GFP expression – cell-based, S. cerevisiae, multiplex flow cytometry, primary screen (AID 1862; in the data active means percent of DMSO control GFP below about 86%;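 further: lower values mimic rapamycin by blocking the RPL19A rise seen in DMSO cells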); conditions: S. cerevisiae RPL19A-GFP strain, flow cytometry fluorescence, 3 h; at 10 µM; stronger effect = lower value
[2] = TOR pathway GLN3 branch reporter MEP2-GFP changes – S. cerevisiae, multiplex flow cytometry, primary screen (AID 1867;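 active means GFP response, as percent of the DMSO control, above the screen-wide mean plus 3 SD, about 139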;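 further: median GFP channel fluorescence of barcode-gated MEP2-GFP cells measured by flow cytometry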); conditions: S. cerevisiae MEP2-GFP strain, 3 h, at 10 µM, stronger effect = higher value, 100% means same as DMSO wells
[3] = TOR pathway RTG branch CIT2 reporter changes – S. cerevisiae, GFP fusion, multiplex flow cytometry, primary screen (AID 1870;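 active means percent response above a set limit, the screen-wide mean plus 3 SD, cut at about 130% in these data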;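 further: barcoded CIT2-GFP strain pooled with four other GFP strains with rapamycin as positive control; median GFP fluorescence per well over plate mean of DMSO wells so 100% = DMSO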); conditions: S. cerevisiae CIT2-GFP expression, 3 h, at 10 µM, stronger effect = higher value
[4] = TOR pathway LAP4-GFP level changes – S. cerevisiae, multiplex flow cytometry, primary screen (AID 1873;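 active means GFP signal, as percent of the solvent control, above the screen mean plus 3 SD, about 149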); conditions: S. cerevisiae LAP4-GFP expression, 3 h, at 10 µM, stronger effect = higher value
[5] = yeast AGP1-GFP level changes, GLN3 branch – cell-based, multiplex flow cytometry, S. cerevisiae, primary screen (AID 1887;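 active means GFP signal above the screen-wide mean plus 3 SD, that is over about 124.5% of the solvent control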;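 further: AGP1-GFP fusion strain of S. cerevisiae within a five-strain barcoded multiplex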); conditions: 3 h, at 10 µM, stronger effect = higher value
[6] = reduced mouse 2C T cell binding to pMHC/ICAM-1 vesicles – MLPCN validation set, flow cytometry, LFA-1/ICAM-1 modulator project, pilot screen (AID 2523;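 active means response below a set limit, under 55% cells CD8-positive and vesicle-bound, and CD8 cells' 90th-percentile brightness under 279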;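 on vesicle binding response: mean PE anti-B7-1 fluorescence of CD8+ cells relative to row control; 100% = QL9-loaded vesicles with DMSO vehicle in the same plate row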); conditions: 2C mouse CD8+ T cells, at 7 µM, stronger effect = lower value; double positive events: measured here: CD8+/vesicle+ event percentage
[7] = target: Integrin beta-1 (Homo sapiens) + Integrin alpha-4 (Homo sapiens) (UniProt P13612+P05556); assay: alpha4beta1 integrin LIBS antibody binding reduction – U937 cells, HUTS-21 mAb, flow cytometry, validation set, VLA-4 allosteric modulator project, pilot screen (AID 2674;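 active means inhibition above 50%, about 3 SD of the validation set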;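 further: antibody binding induced by the VLA-4 ligand LDV present at three times its Kd; 0% = LDV ligand with antibody and no compound and 100% = antibody without LDV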); conditions: HUTS-21 LIBS mAb binding, at 6.7 µM, stronger effect = higher value, binding induced by LDV ligand
[8] = calorie-restriction mimetic ROS inhibitors, yeast – validation compound set, pilot screen (AID 2706;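 active means superoxide response below 65% of plate, a cut near 3 SD across the whole screen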;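 further: yeast exposed to compound for one week at 30 degrees C before staining; 100% = mean of all compound wells on the same plate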); conditions: S. cerevisiae aging, superoxide DHE fluorescence; at 10 µM; stronger effect = lower value
[9] = target: Beta-adrenergic receptor kinase 1 (Homo sapiens) (UniProt P25098); assay: GRK2 binders displacing RNA aptamer, biochemical, validation, human GRK2, bead flow cytometry (AID 488806;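 active means aptamer binding inhibition above 30%, about 3 SD of noise from non-fluorescent compounds; inactive means inhibition at or below 30%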); conditions: bead-bound GRK2, FAM-aptamer displacement, at 10 µM, stronger effect = higher value
[10] = target: Beta-2 adrenergic receptor (Homo sapiens) (UniProt P07550); assay: agonist-induced loss of surface beta2AR – cell-based, FAP fluorogen, flow cytometry, validation set, pilot screen (AID 504459); conditions: Am2.2-beta2AR cells, at 10 µM, stronger effect = higher value;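 further: agonist-driven loss of surface beta2AR via internalization measured by FAP dye flow cytometry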
[11] = target: AP-2 complex subunit beta (Homo sapiens) (UniProt P63010); assay: beta-arrestin/AP2 interaction blockers – biochemical, validation set, GST-AP2 beads, flow cytometry, pilot screen (AID 504541;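 active means inhibition above 54%, about 3 SD of non-fluorescent compounds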;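 further: AP2 carries R879A mutation and is captured from E. coli lysate; bead-bound FITC arrestin peptide fluorescence measuring arrestin peptide binding to AP2; 0% = DMSO wells and 100% = excess unlabeled arrestin peptide control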); conditions: FITC arrestin peptide, at 10 µM, stronger effect = higher value, AP2 beta2 appendage fragment, R879A mutant
[12] = cytosolic pH regulators acting via V-ATPase – S. cerevisiae, pHLuorin, HTS validation (AID 504600; in the data active means response above about 15%;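 further: plate controls were DMSO for no effect and reference compound for full effect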); conditions: V-ATPase proton transport, at 10 µM, stronger effect = higher value
[13] = test system: anti-desmoglein-3 scFv antibody binding to human DSG3; assay: blockers of pathogenic pemphigus antibody–desmoglein-3 binding – biochemical, validation compound set, bead-based, flow cytometry, pilot screen (AID 588368;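 active means binding below the plate cutoff, the plate median minus 3 SD, with a reading above zero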;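 further: signal is the median channel fluorescence of bead-bound GFP antibody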); conditions: Protein G beads, DSG3-Fc, scFv-GFP binding, at 10 µM, stronger effect = lower value
[14] = Nile Red efflux blockade in pump-expressing yeast – validation compound set, multiplex, phenotypic, pilot screen (AID 588506;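 active means efflux inhibition above 0.42, the validation set average plus 4 SD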;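 further: Nile Red retained in cells so higher fluorescence means more efflux inhibition; 0 = negative control wells and 1 = enniatin B 25 µM full block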); conditions: S. cerevisiae pump-expressing triplex, Nile Red efflux flow cytometry; at 10 µM; stronger effect = higher value; the pumps come from Candida albicans
[15] = target: ATP-binding cassette sub-family B member 6 (Homo sapiens) (UniProt Q9NP58); assay: blockers of ABCB6-driven porphyrin uptake – K562-ABCB6 cells, flow cytometry, validation set, pilot screen (AID 588550;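 active means inhibition above the screen-wide mean plus 3 SD, about 51%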;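 further: 0% = DMSO wells and 100% = benzethonium chloride 70 µM positive control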); conditions: K562-ABCB6 porphyrin accumulation, 1 h, at 10 µM, stronger effect = higher value
[16] = AML differentiation inducers, ER-HoxA9 marrow cells – cell-based, GFP/MAC1 double positive, flow cytometry, validation set, primary screen (AID 588685;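 active means differentiation response of at least 50%, scaled between solvent and reference control, from cells with both markers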;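 further: compound exposure lasts four days before antibody staining and flow analysis; 0% = DMSO wells and 100% = 5 µM fulvestrant positive control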); conditions: stronger effect = higher value, normalized: vehicle 0, fulvestrant 100

Sequence of Beta-adrenergic receptor kinase 1 (Homo sapiens) (P25098 whole entry, looked up): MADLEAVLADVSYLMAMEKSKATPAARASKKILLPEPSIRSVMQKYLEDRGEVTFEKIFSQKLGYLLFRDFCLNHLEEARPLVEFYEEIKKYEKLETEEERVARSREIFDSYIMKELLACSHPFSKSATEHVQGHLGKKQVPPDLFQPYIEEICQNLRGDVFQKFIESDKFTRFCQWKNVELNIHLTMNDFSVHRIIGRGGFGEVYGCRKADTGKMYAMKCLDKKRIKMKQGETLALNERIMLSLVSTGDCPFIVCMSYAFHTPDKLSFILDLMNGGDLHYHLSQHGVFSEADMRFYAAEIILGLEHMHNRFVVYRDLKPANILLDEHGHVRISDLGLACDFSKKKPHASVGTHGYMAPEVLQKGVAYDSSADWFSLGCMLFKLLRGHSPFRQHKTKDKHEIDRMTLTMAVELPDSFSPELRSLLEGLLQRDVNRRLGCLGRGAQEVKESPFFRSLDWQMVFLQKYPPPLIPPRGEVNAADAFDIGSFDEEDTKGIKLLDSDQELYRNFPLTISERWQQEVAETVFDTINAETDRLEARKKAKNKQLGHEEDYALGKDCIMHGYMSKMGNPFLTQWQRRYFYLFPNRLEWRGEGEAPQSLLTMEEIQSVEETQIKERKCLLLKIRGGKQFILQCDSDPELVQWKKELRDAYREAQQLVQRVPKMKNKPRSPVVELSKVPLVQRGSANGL
Sequence of Integrin beta-1 (Homo sapiens) + Integrin alpha-4 (Homo sapiens) (P05556 whole entry, looked up): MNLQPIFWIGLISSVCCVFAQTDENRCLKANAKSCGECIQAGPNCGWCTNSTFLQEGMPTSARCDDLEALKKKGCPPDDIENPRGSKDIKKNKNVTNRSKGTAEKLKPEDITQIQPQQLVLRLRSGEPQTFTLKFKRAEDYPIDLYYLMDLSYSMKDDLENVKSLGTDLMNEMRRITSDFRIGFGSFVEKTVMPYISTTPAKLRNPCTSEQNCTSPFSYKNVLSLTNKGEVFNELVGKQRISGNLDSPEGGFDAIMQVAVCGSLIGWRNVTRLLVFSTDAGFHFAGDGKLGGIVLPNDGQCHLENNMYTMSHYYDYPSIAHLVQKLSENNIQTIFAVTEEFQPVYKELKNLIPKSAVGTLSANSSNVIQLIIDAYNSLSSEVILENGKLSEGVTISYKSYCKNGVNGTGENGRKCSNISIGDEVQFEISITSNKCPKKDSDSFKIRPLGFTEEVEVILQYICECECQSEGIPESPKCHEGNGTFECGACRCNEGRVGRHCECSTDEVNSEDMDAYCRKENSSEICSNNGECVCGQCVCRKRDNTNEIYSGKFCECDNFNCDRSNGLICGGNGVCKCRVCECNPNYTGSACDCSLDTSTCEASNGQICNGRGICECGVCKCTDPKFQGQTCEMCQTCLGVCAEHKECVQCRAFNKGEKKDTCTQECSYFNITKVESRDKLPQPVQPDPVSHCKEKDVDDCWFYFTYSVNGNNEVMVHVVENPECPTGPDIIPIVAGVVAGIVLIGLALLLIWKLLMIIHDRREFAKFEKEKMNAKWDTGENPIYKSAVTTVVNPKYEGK
Sequence of Integrin beta-1 (Homo sapiens) + Integrin alpha-4 (Homo sapiens) (P13612 whole entry, looked up): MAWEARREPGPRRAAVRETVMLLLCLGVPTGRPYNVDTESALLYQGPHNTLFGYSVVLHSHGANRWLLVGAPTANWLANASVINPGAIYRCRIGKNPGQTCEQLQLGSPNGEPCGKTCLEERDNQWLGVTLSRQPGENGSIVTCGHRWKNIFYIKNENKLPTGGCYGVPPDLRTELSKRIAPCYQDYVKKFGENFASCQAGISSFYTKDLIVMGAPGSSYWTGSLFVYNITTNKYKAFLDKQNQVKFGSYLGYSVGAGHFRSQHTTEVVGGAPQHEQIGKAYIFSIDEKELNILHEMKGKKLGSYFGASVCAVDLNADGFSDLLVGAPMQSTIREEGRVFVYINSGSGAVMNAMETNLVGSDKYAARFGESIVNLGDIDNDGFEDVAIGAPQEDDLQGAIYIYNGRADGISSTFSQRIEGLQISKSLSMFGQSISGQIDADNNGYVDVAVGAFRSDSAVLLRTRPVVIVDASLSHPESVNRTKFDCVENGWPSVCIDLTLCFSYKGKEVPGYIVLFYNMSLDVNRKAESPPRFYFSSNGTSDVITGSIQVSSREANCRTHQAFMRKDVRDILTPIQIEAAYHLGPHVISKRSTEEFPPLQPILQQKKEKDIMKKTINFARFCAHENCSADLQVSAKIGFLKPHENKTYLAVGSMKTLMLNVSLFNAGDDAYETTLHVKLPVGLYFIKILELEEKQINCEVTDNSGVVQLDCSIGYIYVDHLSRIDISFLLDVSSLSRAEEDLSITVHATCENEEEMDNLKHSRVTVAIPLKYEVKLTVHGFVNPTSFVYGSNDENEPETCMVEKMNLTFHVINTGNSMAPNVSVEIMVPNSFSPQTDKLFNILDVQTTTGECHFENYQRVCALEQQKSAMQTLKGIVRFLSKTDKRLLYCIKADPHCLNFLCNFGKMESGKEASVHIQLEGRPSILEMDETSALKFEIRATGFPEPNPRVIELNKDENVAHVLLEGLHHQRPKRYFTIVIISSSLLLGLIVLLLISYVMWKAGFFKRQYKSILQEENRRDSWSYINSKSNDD
Sequence of AP-2 complex subunit beta (Homo sapiens) (P63010 whole entry, looked up, the tested form may be a part, one chain of several): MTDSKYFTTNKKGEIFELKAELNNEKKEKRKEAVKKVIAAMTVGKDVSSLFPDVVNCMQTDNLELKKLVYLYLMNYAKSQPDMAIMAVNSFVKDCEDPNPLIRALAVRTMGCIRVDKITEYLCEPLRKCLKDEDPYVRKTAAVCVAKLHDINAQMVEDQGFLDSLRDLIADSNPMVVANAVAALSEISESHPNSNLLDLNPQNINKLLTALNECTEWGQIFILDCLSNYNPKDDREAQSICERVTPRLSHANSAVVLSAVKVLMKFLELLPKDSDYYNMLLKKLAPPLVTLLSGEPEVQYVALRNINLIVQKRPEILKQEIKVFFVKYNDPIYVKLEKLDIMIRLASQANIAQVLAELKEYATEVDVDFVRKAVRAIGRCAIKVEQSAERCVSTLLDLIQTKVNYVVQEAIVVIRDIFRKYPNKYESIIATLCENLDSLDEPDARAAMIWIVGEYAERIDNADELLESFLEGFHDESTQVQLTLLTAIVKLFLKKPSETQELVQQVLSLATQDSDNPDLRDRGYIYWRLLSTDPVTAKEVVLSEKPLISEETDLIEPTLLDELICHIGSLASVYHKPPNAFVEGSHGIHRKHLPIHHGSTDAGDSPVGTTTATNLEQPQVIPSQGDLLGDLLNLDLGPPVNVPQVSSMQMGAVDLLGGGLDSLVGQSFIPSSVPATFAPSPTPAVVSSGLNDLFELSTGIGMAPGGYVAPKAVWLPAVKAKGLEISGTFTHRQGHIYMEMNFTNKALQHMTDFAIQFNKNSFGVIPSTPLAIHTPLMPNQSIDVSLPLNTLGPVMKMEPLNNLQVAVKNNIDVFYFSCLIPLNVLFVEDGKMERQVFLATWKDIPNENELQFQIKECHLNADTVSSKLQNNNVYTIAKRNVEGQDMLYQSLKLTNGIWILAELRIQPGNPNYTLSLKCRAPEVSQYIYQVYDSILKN
Sequence of Beta-2 adrenergic receptor (Homo sapiens) (P07550 whole entry, looked up): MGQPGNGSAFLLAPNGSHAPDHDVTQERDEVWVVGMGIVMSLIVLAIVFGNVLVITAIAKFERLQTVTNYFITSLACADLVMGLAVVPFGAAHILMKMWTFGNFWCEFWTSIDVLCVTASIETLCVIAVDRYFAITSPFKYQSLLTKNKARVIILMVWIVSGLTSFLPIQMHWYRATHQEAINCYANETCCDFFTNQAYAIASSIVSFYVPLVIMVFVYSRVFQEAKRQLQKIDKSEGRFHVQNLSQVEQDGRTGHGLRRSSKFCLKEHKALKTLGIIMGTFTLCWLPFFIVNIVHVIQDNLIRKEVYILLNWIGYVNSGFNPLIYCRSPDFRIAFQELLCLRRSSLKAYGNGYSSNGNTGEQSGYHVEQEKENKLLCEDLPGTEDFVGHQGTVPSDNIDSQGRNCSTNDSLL
Sequence of ATP-binding cassette sub-family B member 6 (Homo sapiens) (Q9NP58 whole entry, looked up): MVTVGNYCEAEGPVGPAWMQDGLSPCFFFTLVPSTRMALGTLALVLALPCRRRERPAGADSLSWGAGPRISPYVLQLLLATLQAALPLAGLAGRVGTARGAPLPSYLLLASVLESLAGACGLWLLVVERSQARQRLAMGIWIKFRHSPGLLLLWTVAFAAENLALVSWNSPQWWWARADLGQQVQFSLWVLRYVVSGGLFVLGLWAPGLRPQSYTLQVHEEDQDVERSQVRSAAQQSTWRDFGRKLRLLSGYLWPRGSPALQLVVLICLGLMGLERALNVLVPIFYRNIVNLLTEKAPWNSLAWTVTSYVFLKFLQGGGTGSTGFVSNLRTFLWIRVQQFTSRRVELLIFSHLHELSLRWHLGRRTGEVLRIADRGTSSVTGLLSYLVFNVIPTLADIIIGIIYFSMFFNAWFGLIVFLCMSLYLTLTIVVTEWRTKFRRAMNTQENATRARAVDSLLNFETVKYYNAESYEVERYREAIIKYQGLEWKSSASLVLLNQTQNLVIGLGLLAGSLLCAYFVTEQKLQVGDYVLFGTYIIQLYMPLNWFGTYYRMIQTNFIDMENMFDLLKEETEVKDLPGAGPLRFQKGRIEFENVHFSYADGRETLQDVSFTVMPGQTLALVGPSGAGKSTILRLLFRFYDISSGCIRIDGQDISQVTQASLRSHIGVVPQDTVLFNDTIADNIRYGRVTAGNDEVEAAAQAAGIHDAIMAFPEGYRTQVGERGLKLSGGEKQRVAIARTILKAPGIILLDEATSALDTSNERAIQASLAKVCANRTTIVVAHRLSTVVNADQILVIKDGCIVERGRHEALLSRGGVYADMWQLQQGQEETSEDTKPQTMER

With COc1ccc(CN2CCCCC2C(=O)Nc2ccc(OC)c(OCC(C)C)c2)cc1OC (stereo not drawn) the percent of DMSO control GFP [1] was 100% (inactive), the GFP response vs DMSO [2] was 103% (inactive) and the percent response of DMSO control [3] was 101% (inactive). The GFP response vs DMSO [4] was 90.7% (inactive), the GFP response, % of DMSO [5] was 104% (inactive) and the double positive events [6] was 54.3%. For the same molecule, the vesicle binding response [6] was 29% (active), the inhibition [7] was -0.45% (inactive) and the superoxide response (% of plate) [8] was 95% (inactive). The aptamer binding inhibition [9] was 2% (inactive), the response [10] was -10.2% (inactive) and the inhibition [11] was 18.5% (inactive). For the same molecule, the response [12] was -0.65% (inactive), the binding (% of control) [13] was 95.9% (inactive) and the efflux inhibition (fraction of control) [14] was -0.35 (inactive). For the same molecule, the inhibition [15] was 4% (inactive) and the differentiation response [16] was 2.2% (inactive).

For O=C(CN1CCN(Cc2ccccc2)CC1)N1CCCc2c1c(=O)oc1ccc(O)cc21, the percent of DMSO control GFP [1] was 93.3% (inactive), the GFP response vs DMSO [2] was 127% (inactive) and the percent response of DMSO control [3] was 108% (inactive). For the same molecule, the GFP response vs DMSO [4] was 77.6% (inactive), the GFP response, % of DMSO [5] was 84.3% (inactive) and the double positive events [6] was 53%. The vesicle binding response [6] was 202% (inactive), the inhibition [7] was -11% (inactive) and the superoxide response (% of plate) [8] was 107% (inactive). For the same molecule, the aptamer binding inhibition [9] was -3% (inactive), the response [10] was -14.1% (inactive) and the inhibition [11] was 9.01% (inactive). For the same molecule, the response [12] was -1.88% (inactive), the binding (% of control) [13] was 109% (inactive) and the efflux inhibition (fraction of control) [14] was -0.31 (inactive). The inhibition [15] was 3% (inactive) and the differentiation response [16] was 8.19% (inactive).

In the case of CC(C)C(=O)Nc1ccc2c3c(cccc13)CC2, the percent of DMSO control GFP [1] is reported as 95% (inactive), the GFP response vs DMSO [2] is reported as 98.5% (inactive) and the percent response of DMSO control [3] is reported as 92% (inactive). The GFP response vs DMSO [4] was 124% (inactive), the GFP response, % of DMSO [5] was 102% (inactive) and the double positive events [6] was 62.6%. For the same molecule, the vesicle binding response [6] was 191% (inactive), the inhibition [7] was 10.5% (inactive) and the superoxide response (% of plate) [8] was 99.4% (inactive). For the same molecule, the aptamer binding inhibition [9] was 5% (inactive), the response [10] was 21.1% (inactive) and the inhibition [11] was 18.6% (inactive). For the same molecule, the response [12] was -2.45% (inactive), the binding (% of control) [13] was 94.9% (inactive) and the efflux inhibition (fraction of control) [14] was -0.24 (inactive). For the same molecule, the inhibition [15] was 8% (inactive) and the differentiation response [16] was 5.6% (inactive).

With CC(=O)NC(C(=O)NCC(N)=O)C(C)C (stereo not drawn) (Ac-[ξV]-Gly-NH2) the percent of DMSO control GFP [1] was 104% (inactive), the GFP response vs DMSO [2] was 93% (inactive) and the percent response of DMSO control [3] was 111% (inactive). The GFP response vs DMSO [4] was 95.3% (inactive), the GFP response, % of DMSO [5] was 97.3% (inactive) and the double positive events [6] was 65.3%. The vesicle binding response [6] was 195% (inactive), the inhibition [7] was -7.72% (inactive) and the superoxide response (% of plate) [8] was 93.7% (inactive). The aptamer binding inhibition [9] was -2% (inactive), the response [10] was -7.22% (inactive) and the inhibition [11] was -9.46% (inactive). For the same molecule, the response [12] was 0.49% (inactive), the binding (% of control) [13] was 96.9% (inactive) and the efflux inhibition (fraction of control) [14] was -0.2 (inactive). For the same molecule, the inhibition [15] was 0% (inactive) and the differentiation response [16] was 13.9% (inactive).

With Nc1nnc(CSCc2ccc(Cl)cc2Cl)s1 the percent of DMSO control GFP [1] was 101% (inactive), the GFP response vs DMSO [2] was 98.7% (inactive) and the percent response of DMSO control [3] was 105% (inactive). For the same molecule, the GFP response vs DMSO [4] was 105% (inactive), the GFP response, % of DMSO [5] was 105% (inactive) and the double positive events [6] was 58.8%. For the same molecule, the vesicle binding response [6] was 162% (inactive), the inhibition [7] was -11.8% (inactive) and the superoxide response (% of plate) [8] was 95.2% (inactive). For the same molecule, the aptamer binding inhibition [9] was -1% (inactive), the response [10] was -6.41% (inactive) and the inhibition [11] was 5.12% (inactive). For the same molecule, the response [12] was 3.83% (inactive), the binding (% of control) [13] was 112% (inactive) and the efflux inhibition (fraction of control) [14] was 0.47 (active). The inhibition [15] was 0% (inactive) and the differentiation response [16] was 10.1% (inactive).

In the case of CC(C)N(Cc1nccn1C)C(=O)CC1C(=O)NCCN1Cc1ccccc1C(F)(F)F (stereo not drawn), the percent of DMSO control GFP [1] is reported as 102% (inactive), the GFP response vs DMSO [2] is reported as 98.7% (inactive) and the percent response of DMSO control [3] is reported as 102% (inactive). For the same molecule, the GFP response vs DMSO [4] was 97% (inactive), the GFP response, % of DMSO [5] was 103% (inactive) and the double positive events [6] was 71.7%. For the same molecule, the vesicle binding response [6] was 182% (inactive), the inhibition [7] was 4.27% (inactive) and the superoxide response (% of plate) [8] was 82.9% (inactive). The aptamer binding inhibition [9] was -2% (inactive), the response [10] was 2.35% (inactive) and the inhibition [11] was -0.01% (inactive). The response [12] was -1.67% (inactive), the binding (% of control) [13] was 102% (inactive) and the efflux inhibition (fraction of control) [14] was -0.5 (inactive). The inhibition [15] was 6% (inactive) and the differentiation response [16] was -0.18% (inactive).

With CCOC(=O)C(=Cc1ccccc1OC)C(=O)OCC the percent of DMSO control GFP [1] was 95% (inactive), the GFP response vs DMSO [2] was 108% (inactive) and the percent response of DMSO control [3] was 91% (inactive). The GFP response vs DMSO [4] was 132% (inactive), the GFP response, % of DMSO [5] was 92.9% (inactive) and the double positive events [6] was 55.3%. The vesicle binding response [6] was 189% (inactive), the inhibition [7] was -18.2% (inactive) and the superoxide response (% of plate) [8] was 102% (inactive). The aptamer binding inhibition [9] was -2% (inactive), the response [10] was -11.8% (inactive) and the inhibition [11] was 0.13% (inactive). The response [12] was 0.91% (inactive), the binding (% of control) [13] was 98.9% (inactive) and the efflux inhibition (fraction of control) [14] was -0.03 (inactive). For the same molecule, the inhibition [15] was 4% (inactive) and the differentiation response [16] was -12% (inactive).

With Cc1c(NC(=O)c2cccs2)cccc1[N+](=O)[O-] the percent of DMSO control GFP [1] was 102% (inactive), the GFP response vs DMSO [2] was 103% (inactive) and the percent response of DMSO control [3] was 102% (inactive). For the same molecule, the GFP response vs DMSO [4] was 107% (inactive), the GFP response, % of DMSO [5] was 99.1% (inactive) and the double positive events [6] was 67.8%. The vesicle binding response [6] was 342% (inactive), the inhibition [7] was 2.93% (inactive) and the superoxide response (% of plate) [8] was 95.5% (inactive). The aptamer binding inhibition [9] was -4% (inactive), the response [10] was 3.73% (inactive) and the inhibition [11] was -17.9% (inactive). The response [12] was -1.2% (inactive), the binding (% of control) [13] was 104% (inactive) and the efflux inhibition (fraction of control) [14] was -0.01 (inactive). For the same molecule, the inhibition [15] was 1% (inactive) and the differentiation response [16] was 18.8% (inactive).

With CN(C)C(=O)Oc1cccc([N+](C)(C)C)c1 the percent of DMSO control GFP [1] was 95.7% (inactive) and 98.8% (inactive), the GFP response vs DMSO [2] was 104% (inactive) and 109% (inactive) and the percent response of DMSO control [3] was 100% (inactive) and 91% (inactive). For the same molecule, the GFP response vs DMSO [4] was 115% (inactive) and 112% (inactive), the GFP response, % of DMSO [5] was 110% (inactive) and 105% (inactive) and the double positive events [6] was 55.5% and 63.8%. For the same molecule, the vesicle binding response [6] was 158% (inactive) and 4880% (inactive), the inhibition [7] was -2.82% (inactive) and 3.67% (inactive) and the superoxide response (% of plate) [8] was 93.6% (inactive) and 108% (inactive). The aptamer binding inhibition [9] was -3% (inactive) and 4% (inactive), the response [10] was -26.2% (inactive) and -0.74% (inactive) and the inhibition [11] was -12.1% (inactive) and 15% (inactive). For the same molecule, the response [12] was 0% (inactive) and -1.87% (inactive), the binding (% of control) [13] was 106% (inactive) and 97.8% (inactive) and the efflux inhibition (fraction of control) [14] was 0 (inactive) and -0.13 (inactive). The inhibition [15] was 2% (inactive) and 4% (inactive) and the differentiation response [16] was -0.06% (inactive) and -15.2% (inactive).
